This passage reports reporter increase results from PubChem BioAssay AID602393 (Broad Institute, 2012).

The campaign covered roughly 350,000 compounds. About 7,000 (2%) were called active. No stated cut-off is given here; in the data, active means activation above about 40%; inconclusive means no clear call, values can overlap the other calls; inactive means below that. The entries come from a sample that favours actives as a whole.

The experiment can be described thus: raisers of Bmi1 knock-in reporter signal – mouse ES cells, Bmi1 luciferase knock-in, single point, esBAF inhibitor project, primary screen (AID 602393).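 Further: 0% = median of the plate's neutral control wells and 100% = double that signal; a rise in the Bmi1 reporter signal indicates esBAF inhibition.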 As to conditions: 24 h, at 12.5 µM, active compounds read high, 100% = twice the neutral-well signal.
Consider `CCOC(=O)C1(Cc2ccccc2C)CCCN(C(=O)CCc2c(C)noc2C)C1` (stereo not drawn), for which the reporter increase is 4.36% (inactive). As for `C[C@@H](NC(=O)[C@@H]1[C@@H](CO)[C@@H]2Cn3c(ccc(C4=CCCCC4)c3=O)[C@@H]2N1C)c1ccccc1`, the figure is 1.48% (inactive); as for `Cc1ccc(/C=N/NC(=O)Cn2nc(C)c(Br)c2C)o1`, -0.989% (inactive).

As to `COCC(=O)Nc1ccc2c(c1)C(=O)N(C)C[C@H](OC)[C@@H](C)CN(CC1CC1)[C@@H](C)CO2`, the reporter increase is -0.99% (inactive). As for `O=C(CN1CCCSc2ccccc21)N1CCN(S(=O)(=O)c2cccc(F)c2)CC1`, the figure is 2.16% (inactive); as for `O=C(Nc1nnc(C2CC2)s1)C1=NN(C2CCS(=O)(=O)C2)C(=O)CC1` (stereo not drawn), 4.96% (inactive); as for `O=C(CSCc1ccc(Cl)cc1)N1CCN(Cc2ccc3c(c2)OCO3)CC1`, -7.9% (inactive). As to `COC(=O)c1cnc(Nc2cc(C)ccc2OC)c2ccccc12`, the reporter increase is -2.74% (inactive). The figure for `CNC[C@H]1Oc2cc(-c3ccc(C(=O)N(C)C)cc3)ccc2S(=O)(=O)N([C@@H](C)CO)C[C@@H]1C` is 0.467% (inactive). As for `O=C(NCc1ccco1)c1sc2cccc(F)c2c1Cl`, the figure is 44% (active). Regarding `Cc1noc(C)c1CCC(=O)N1CCCC(CO)(Cc2ccccc2)C1` (stereo not drawn), the reporter increase was 73.8% (active).

Take `CCNC(=O)[C@H]1[C@H](CO)[C@H]2Cn3c(ccc(/C=C/c4ccccc4)c3=O)[C@@H]1N2C(=O)C1CCC1`: the reporter increase is 0.423% (inactive). Regarding `COc1ccc(CNC(=O)C[C@H]2CC[C@H](NC(=O)Nc3ccc4c(c3)OCO4)[C@H](CO)O2)cc1`, the reporter increase is -2.93% (inactive). As for `O=C(CSC1=NCCS1)Nc1nc(-c2ccccc2)cs1`, the figure is 5.05% (inactive); as for `C[C@@H]1CN([C@@H](C)CO)C(=O)c2cc(NS(=O)(=O)c3ccccc3)ccc2O[C@H]1CN(C)S(=O)(=O)c1ccc(Cl)cc1`, 11.7% (inactive); as for `O=C(CCNC(=O)c1ccccc1)Nc1nc2ccccc2s1`, 59.5% (active).

Take `O=C(CN1CCCSc2ccccc21)N1CCN(S(=O)(=O)c2ccccc2)CC1`: the reporter increase is 3.15% (inactive).

As to `COc1ccc(C2=Nc3ccccc3NC(=O)C2N(C(=O)c2cc3ccccc3[nH]2)c2ccccc2)cc1` (stereo not drawn), the reporter increase was 47.8% (active). The figure for `Cc1noc(C)c1NC(=O)Nc1ccc2c(c1)C(=O)N([C@@H](C)CO)C[C@@H](C)[C@H](CN(C)C(=O)Nc1ccc(C(F)(F)F)cc1)OCCCC[C@@H](C)O2` is 11% (inactive). For the compound `COc1ccc(NC(=O)N(C)C[C@H]2Oc3ccc(NC(=O)Cc4cn(C)c5ccccc45)cc3CC(=O)N([C@@H](C)CO)C[C@H]2C)cc1`, the reporter increase is -1.83% (inactive). The figure for `CCC(=O)N1c2ccc(S(=O)(=O)CCC(=O)N3CCN(c4ccccc4)CC3)cc2CC1C` (stereo not drawn) is 29.9% (inactive). As for `C[C@@H]1CCCCO[C@H](CN(C)C)[C@H](C)CN([C@@H](C)CO)C(=O)c2cc(NS(=O)(=O)c3ccccc3)ccc2O1`, the figure is -0.305% (inactive); as for `Cc1ccc(S(=O)(=O)N(C)C[C@@H]2OCCCC[C@@H](C)Oc3ccc(NC(=O)Nc4ccc(C(F)(F)F)cc4)cc3C(=O)N([C@@H](C)CO)C[C@@H]2C)cc1`, 1.3% (inactive); as for `CN(c1ccccc1)S(=O)(=O)c1cccc(NC(=O)Cc2ccc(Cl)cc2)c1`, -11.6% (inactive).

As for `COc1cccc(NC(=O)N(C)C[C@H]2OCc3ccccc3-c3ccccc3C(=O)N([C@H](C)CO)C[C@@H]2C)c1`, the reporter increase is 4.73% (inactive). Turning to `CCC(=O)Nc1ccc2c(c1)C(=O)N(C)[C@@H]1CC[C@@H](CC(=O)Nc3cccc(OC)c3)O[C@@H]1CO2`, the reporter increase was -2.81% (inactive).

Turning to `CCC(CC)c1nnc(NC(=O)C2=COCCO2)s1`, the reporter increase was 53.6% (active).

Turning to `CO[C@@H]1CC[C@H]2CCOc3c(C#N)cccc3C(=O)N(C)C[C@@H](OC)[C@H](C)C(=O)N(C)C[C@@H]1O2`, the reporter increase is -3.58% (inactive). The figure for `CS(=O)(=O)Nc1cccc(C2=NN(C(=O)c3cccc(F)c3)C(c3cccs3)C2)c1` (stereo not drawn) is 5.14% (inactive); for `C[C@@H]1CN([C@@H](C)CO)C(=O)c2cc(N(C)C)ccc2O[C@@H](C)CCCCO[C@H]1CN(C)Cc1ccncc1` it is -3.61% (inactive); for `C[C@H]1CN([C@@H](C)CO)C(=O)Cc2cc(NC(=O)Nc3ccc(F)cc3)ccc2O[C@H]1CN(C)S(=O)(=O)c1ccc(F)cc1` it is 1.01% (inactive). As for `COc1ccc(NC(=O)N(C)C[C@@H]2Oc3c(NC(=O)C4CCOCC4)cccc3C(=O)N([C@H](C)CO)C[C@@H]2C)cc1`, the figure is 1.63% (inactive); as for `C[C@H](CO)N1C[C@H](C)[C@@H](CN(C)C(=O)Nc2ccc3c(c2)OCO3)OCCCC[C@H](C)Oc2ccc(NS(=O)(=O)c3cn(C)cn3)cc2C1=O`, -2.06% (inactive). As for `O=C(c1cccc(F)c1)N1CC[C@@H]2[C@@H](CO)Nc3ccc(C#Cc4cccc(F)c4)cc3[C@@H]21`, the reporter increase is 2.36% (inactive). As for `O=C(/C=C/c1ccco1)Nc1ccc(Oc2ccccc2)cc1`, the figure is 78% (active).

On to `CO[C@H]1CN(C)C(=O)c2ccc(NC(=O)C3CCCC3)cc2OC[C@@H](C)NC[C@@H]1C`, for which the reporter increase is 0.309% (inactive).

`O=C(Cc1ccncc1)N[C@H]1CC[C@H](CCn2cc(-c3ccccc3F)nn2)O[C@@H]1CO`: the reporter increase is 12.7% (inactive). For `O=C(Nc1ccccc1)N1CCN(Cc2ccccc2)CC1`, the reporter increase is 40.2% (active). As for `O=C(CN1CCOCC1)NCC[C@@H]1CC[C@@H](NC(=O)Nc2ccccc2)[C@H](CO)O1`, the reporter increase was -0.967% (inactive).

In the case of `Cn1c(SCC(=O)c2ccc(F)cc2)nnc1-c1ccccn1`, the reporter increase was 39.1% (inactive). As for `Cc1cccc(N(CC(=O)N2CCOCC2)S(C)(=O)=O)c1`, the reporter increase was 0.817% (inactive).

Consider `CCCNC(=O)[C@@H]1[C@@H](CO)[C@@H]2Cn3c(ccc(/C=C/c4ccccc4)c3=O)[C@H]1N2CCC`, for which the reporter increase was -5.3% (inactive). The figure for `O=C(NC1CCCCCC1)C1CCN(C(=O)c2ccc(Cl)cc2)CC1` is 1.61% (inactive). As to `COc1ccc(NC(=O)N(C)C[C@H]2OCCCC[C@@H](C)Oc3ccc(NC(=O)Nc4ccc5c(c4)OCO5)cc3C(=O)N([C@H](C)CO)C[C@@H]2C)cc1`, the reporter increase is 49.3% (active). As for `CO[C@H]1CN(C)C(=O)c2ccc(NS(=O)(=O)c3cn(C)cn3)cc2OC[C@@H](C)N(CC2CC2)C[C@H]1C`, the figure is -8.79% (inactive); as for `CO[C@H]1CC[C@@H]2CCOc3c(C#N)cccc3C(=O)N(C)C[C@H](C)C(=O)N(C)C[C@H]1O2`, 4.38% (inactive); as for `O=C(C[C@@H]1C[C@@H]2c3cc(NC(=O)C4CCOCC4)ccc3O[C@@H]2[C@H](CO)O1)NCc1ccncc1`, -0.887% (inactive). The figure for `O=C(Nc1ccon1)c1sc2ccccc2c1Cl` is 48.7% (active); for `C[C@@H]1CCCCO[C@@H](CN(C)C(=O)C2CCCCC2)[C@H](C)CN([C@H](C)CO)C(=O)c2cc(NC(=O)CCC(F)(F)F)ccc2O1` it is 15.7% (inactive); for `COC(=O)c1ccc(Nc2ncnc3sccc23)cc1` it is 41.7% (active). As for `O=C(CN1CCN(c2ccc(F)cc2)CC1)Nc1cccc(C(F)(F)F)c1`, the figure is -10.4% (inactive); as for `CN(c1cccc(NC(=O)c2ccc(CN3CCc4ccccc4C3)cc2)c1)S(C)(=O)=O`, -0.323% (inactive); as for `CCCNC(=O)N1C[C@@H](O)COC[C@H]2O[C@H](CC(=O)N3CCC(Cc4ccccc4)CC3)CC[C@@H]21`, 8.61% (inactive).

`Cc1noc(C)c1NC(=O)N[C@@H]1C=C[C@@H](CC(=O)Nc2ccccc2)O[C@H]1CO`: the reporter increase was 1.58% (inactive). With `COc1ccc(C(=O)COC(=O)CN2C(=O)C3CC=CCC3C2=O)c(OC)c1` (stereo not drawn), the reporter increase was -4.47% (inactive). `O=C(O)CSc1nnc(-c2ccc3c(c2)OCO3)n1-c1ccccc1`: the reporter increase was 19.1% (inactive). For `C[C@@H]1CN([C@H](C)CO)C(=O)c2cc(Br)cnc2O[C@@H]1CN(C)C(=O)C1CC1`, the reporter increase was -3.93% (inactive). Turning to `CC1CCN(C(=O)COC(=O)c2cc(=O)[nH]c3ccccc23)CC1`, the reporter increase was 60.1% (active).

As for `CC(C)NC(=O)Nc1ccc2c(c1)C(=O)N([C@@H](C)CO)C[C@H](C)[C@@H](CN(C)C(=O)Nc1ccc(F)cc1)OCCCC[C@H](C)O2`, the reporter increase is 11.9% (inactive). As to `CN(Cc1ccccc1)C(=O)CSc1nc2ccccc2[nH]1`, the reporter increase is 36% (inactive). The figure for `COC(=O)N(C)C[C@H]1OCc2ccccc2-c2ccccc2C(=O)N([C@@H](C)CO)C[C@H]1C` is 5.99% (inactive); for `COc1cccc(NC(=O)CSc2nnc(-c3cccnc3)o2)c1` it is 13.3% (inactive).

For the compound `Oc1ccc(-c2cccc(-c3ccc(O)cc3)c2)cc1`, the reporter increase was 57.6% (active).

Take `Cc1ccc(-c2cnc3c(c2)C(=O)N([C@H](C)CO)C[C@@H](C)[C@@H](CN(C)C(=O)CN(C)C)O3)cc1`: the reporter increase was -1.4% (inactive). Take `S=C(Nc1ccccc1)Nc1ccc2ccccc2c1`: the reporter increase is 78.2% (active). As for `CN1C(=O)c2cc(NC(=O)c3ccccc3)ccc2OC[C@@H]2O[C@H](CC(=O)NCC3CC3)CC[C@@H]21`, the figure is 6.3% (inactive); as for `C[C@@H](NC(=O)C[C@H]1C[C@H]2c3cc(NC(=O)Nc4ccccc4F)ccc3O[C@H]2[C@@H](CO)O1)c1ccccc1`, 2.95% (inactive). As for `COc1ccc(Nc2ccc3ccccc3c2)cc1`, the figure is 119% (active); as for `Fc1ccccc1-c1cc2cc3c(cc2cn1)OCO3`, 16.5% (inactive). As for `Cn1c(SCC(=O)N2CCCC2)nnc1-c1ccc2c(c1)OCO2`, the figure is 1.7% (inactive); as for `CCC(=O)N(C)C[C@@H]1Oc2ncc(/C=C/c3ccccc3)cc2C(=O)N([C@@H](C)CO)C[C@H]1C`, -3.12% (inactive).

`CN1c2ccc(C#Cc3ccccc3F)cc2[C@@H]2[C@@H](CCN2C(=O)Cc2cccnc2)[C@H]1CO`: the reporter increase was 1.33% (inactive). As for `COc1ccc(CNC(=O)c2cc(=O)c3c(C)cc(C)cc3o2)cc1`, the figure is 1.4% (inactive); as for `Cc1cc(=O)c2ccc(NC(=O)c3ccccc3)cc2[nH]1`, 1.23% (inactive).

Take `CCC(=O)N1C[C@@H](C)[C@H](OC)CN(C)C(=O)c2ccc(NC(=O)C3CCOCC3)cc2OC[C@@H]1C`: the reporter increase was -3.82% (inactive).

Consider `O=C(C[C@@H]1CC[C@@H]2[C@H](COC[C@H](O)CN2Cc2cccc(C(F)(F)F)c2)O1)NCc1ccc(F)cc1`, for which the reporter increase was -1.09% (inactive).

For `Cc1ccc(S(=O)(=O)N[C@@H]2CC[C@@H](CCn3cc(C(C)C)nn3)O[C@H]2CO)cc1`, the reporter increase is -3.18% (inactive).

Regarding `CO[C@@H]1CN(C)C(=O)c2cc(NC(=O)c3ccccc3F)ccc2OC[C@H](C)NC[C@@H]1C`, the reporter increase is -0.986% (inactive).
